Measurements taken from PubChem BioAssay (EPA / NIEHS).
Activity calls are given as the source filed them. The calls were made as follows: active = hit-call score of the fitted dose curve at least 0.9, where 1 is the maximum; inactive = score below 0.9.

experiment: Tanguay_ZF_120hpf_MO24: Oregon State University Tanguay Lab 24 Hour Post-fertilization zebrafish Assay for Mortality (AID 2284389)
Description: Tanguay_ZF_120hpf is a whole embryo, multiplexed endpoint assay using zebrafish larvae exposed for 120 hours post fertilization on a 96-well plate.Tanguay_ZF_120hpf_MO24 is one of one assay component(s) measured or calculated from the Tanguay_ZF_120hpf assay. It is designed to make measurements of zebrafish development as detected with brightfield microscopy of developing zebrafish embryos.Data from the assay component Tanguay_ZF_120hpf_MO24 was analyzed into 1 assay endpoints. This assay endpoint, Tanguay_ZF_120hpf_MO24, was analyzed in the positive analysis fitting direction relative to DMSO as the negative control and baseline of activity. Using a type of viability reporter, gain-of-signal activity can be used to understand changes in developmentals as they relate to the whole embryo. To generalize the intended target to other relatable targets, this assay endpoint is annotated to the zebrafish development intended target family, where the subfamily is embryonic mortality.
Zebrafish husbandry: Tropical 5D wild-type adult zebrafish were housed in at an approximate density of 1000 per 100 gallon tank at the Sinnhuber Aquatic Research Laboratory, Oregon State University, Corvallis, OR. Each tank was kept at standard laboratory conditions of 28C on a 14-h light/10-h dark photoperiod in fish water consisting of reverse osmosis water supplemented with a commercially available salt (Instant Ocean). Spawning funnels were placed into the tanks the night prior, and embryos were collected and staged. To increase bioavailability, the chorion was enzymatically removed using pronase (63.6mg/ml, >/= 3.5U/mg, Sigma-Aldrich: P5147) at 4 hours post fertilization (hpf) using a custom automated dechorionator.Chemical exposures: Six hpf dechorionated embryos were placed 1 embryo per well in a 96-well plate prefilled with 90 ul of EM using automated embryo placement systems (AEPS). Ten microliters of each row of dilution plate 2 was added to 2 exposure plates. The final DMSO concentration used was 0.64% (vol/vol). Thirty-two embryos were also exposed to 5uM trimethyltin chloride (positive control). Plates were sealed to prevent evaporation and foil covered to reduce light exposure and kept in a 28C incubator. Embryos were statically exposed until 120 hpf. At 24 hpf, embryos were assessed for photomotor response using a custom photomotor response analysis tool (PRAT) and for developmental toxicity endpoints (MO24: mortality at 24 hpf, DP: developmental progression, SM: spontaneous movement, and NC: notochord distortion). At 120 hpf, locomotor activity was measured using Viewpoint Zebralab and assessed for 13 endpoints. Zebrafish acquisition and analysis program (ZAAP), a custom program designed to inventory, acquire, and manage zebrafish data, was used to collect developmental endpoints as either present or absent (i.e., binary responses were recorded). If mortality occurred for an embryo (at either 24 or 120 hpf), the non-mortality endpoints were not measured.

SMILES | outcome | AC50
NCC(F)(F)C(F)(F)C(F)(F)C(F)(F)F | inactive | 
O=C(Cl)C(F)(F)C(F)(F)C(F)(F)C(=O)Cl |  | 57.3 µM (active)
O=S(=O)(O)CCC(F)(F)C(F)(F)C(F)(F)C(F)(F)C(F)(F)C(F)(F)F | inactive | 
C[Si](C)(C)C(F)(F)C(F)(F)C(F)(F)F | inactive | 
FC(F)(F)C(F)(F)C(F)(F)C(F)(F)C(F)(F)C(F)(F)I | inactive | 
FC(F)C(F)(F)COCC1CO1 (stereo not given) | inactive | 
OCCC(F)(F)C(F)(F)C(F)(F)C(F)(F)F | inactive | 
FC(F)(F)COC(OCC(F)(F)F)OCC(F)(F)F | inactive | 
FC(F)=C(F)C(F)(F)C(F)(F)C(F)(F)C(F)(F)C(F)(F)C(F)(F)F | inactive | 
OC(O)(C(F)C(O)(O)C(F)(F)F)C(F)(F)F | inactive | 
